Residue numbers refer to the chain shown, from its start. Whole data set: some 16,000 sequences, median “ka relative to ugcaugu” near 0.096, cut for the highest 2% near 0.35. The sample as a whole holds a higher share of the highest values than the screen did.

Sequences and labels used below:
T1: RBFOX1 RRM RbFoxmut (Fox-RRM*) (Homo sapiens, UniProt Q9NWB1 109-208, R118D;E147R;N151S;E152T)
T1 sequence: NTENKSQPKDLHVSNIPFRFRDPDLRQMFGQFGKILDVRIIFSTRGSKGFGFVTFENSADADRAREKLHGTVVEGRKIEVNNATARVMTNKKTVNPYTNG

B1: GCAACGU (DNA:RNA)
RNA: GGGAGACCGGAAUUCAGAUUGUCCGCAACGUUUAAAUCCCGUCGUAGCCACCA
DNA 1: CAATCTGAATTCCGGTCTCCC
DNA 2: TGGTGGCTACGACGGGATT
B2: UGGCAUU (DNA:RNA)
RNA: B1 RNA with G25U, C26G, A27G, A28C, C29A, G30U
DNA 1: CAATCTGAATTCCGGTCTCCC
DNA 2: TGGTGGCTACGACGGGATT
B3: UGGCACC (DNA:RNA)
RNA: GGGAGACCGGAAUUCAGAUUGUCCUGGCACCUUAAAUCCCGUCGUAGCCACCA
DNA 1: CAATCTGAATTCCGGTCTCCC
DNA 2: TGGTGGCTACGACGGGATT
B4: UGGCAUG (DNA:RNA)
RNA: B3 RNA with C30U, C31G
DNA 1: CAATCTGAATTCCGGTCTCCC
DNA 2: TGGTGGCTACGACGGGATT
B5: UGGCAGA (DNA:RNA)
RNA: B3 RNA with C30G, C31A
DNA 1: CAATCTGAATTCCGGTCTCCC
DNA 2: TGGTGGCTACGACGGGATT
B6: UGGCAUA (DNA:RNA)
RNA: B3 RNA with C30U, C31A
DNA 1: CAATCTGAATTCCGGTCTCCC
DNA 2: TGGTGGCTACGACGGGATT
B7: UGGCAUC (DNA:RNA)
RNA: B3 RNA with C30U
DNA 1: CAATCTGAATTCCGGTCTCCC
DNA 2: TGGTGGCTACGACGGGATT
B8: UAUCAAU (DNA:RNA)
RNA: B3 RNA with G26A, G27U, C30A, C31U
DNA 1: CAATCTGAATTCCGGTCTCCC
DNA 2: TGGTGGCTACGACGGGATT
B9: CCACUGA (DNA:RNA)
RNA: B1 RNA with G25C, A28C, C29U, U31A
DNA 1: CAATCTGAATTCCGGTCTCCC
DNA 2: TGGTGGCTACGACGGGATT

In the assay the target is T1, RBFOX1 RRM RbFoxmut (Fox-RRM*). Description: EMSA; HiTS-Eq, 1 nM pool, 10 min; buffer printed only for the single-RNA assays: 10 mM Tris pH 7.5, 150 mM NaCl, 3.4 mM EDTA, 0.001% NP-40, 30 C. The conditions noted are these: tags: His6 N-terminal (pET28a); label: 5' 32P. The gist of the method: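 Relative association constants, normalised to the cognate motif, were derived by comparing read counts of each RNA species with those of the control reaction. The RNA sequenced was the free fraction, separated by 8% native PAGE after a 10 min equilibration in 50 µL of 1 nM 5′-radiolabelled RNA (7 randomized nucleotides) with increasing concentrations of purified wild-type or mutant RbFox RRM.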
A general note: Mobility shift assays separate free from complexed probe on a gel.
On to B1, for which the binding signal is 0.094 KA relative to UGCAUGU.
To B2 belongs 0.1 KA relative to UGCAUGU.
B3: the binding signal is 0.113 KA relative to UGCAUGU.
In the case of B4, the binding signal is 1.17 KA relative to UGCAUGU.
On to B5, for which the binding signal is 0.0918 KA relative to UGCAUGU.
In the case of B6, the binding signal was 0.127 KA relative to UGCAUGU.
Turning to B7, the binding signal was 0.411 KA relative to UGCAUGU.
As to B8, the binding signal is 0.0491 KA relative to UGCAUGU.
Take B9: the binding signal is 0.123 KA relative to UGCAUGU.

The record behind these values is article PMC9911399, “Two distinct binding modes provide the RNA-binding protein RbFox with extraordinary sequence specificity”.
